# The list is a sample of the results.
# aSyn 5UTR act = Activators working through SNCA 5'UTR binding (MLPCN); 7.1% of 300,000 active; activity score, % (tested at 7.5 µM), hits read low; alpha-synuclein 5'UTR reporter, activators screen; in the data active means activity score below about -60%
# An asterisk follows results filed as active.
SMILES,aSyn 5UTR act
CCS(=O)(=O)c1ccc2oc(Nc3ccccc3Cl)nc2c1,-154*
CCOC(=O)c1csc(NC(=O)C2CCCCC2)n1,-103*
Cc1ccc(O)c(N=NC2=C(O)CC(C)(C)CC2=O)c1,65
C/C(=N\NC(=O)c1c([N+](=O)[O-])c(C)nn1C)c1ccc(NC(=O)C2CCCC2)cc1,81
CCOC(=O)c1sc(NC(=O)c2cc3c(s2)CCC(C)C3)nc1C (stereo not drawn),-101*
Cc1sc2c(c1C)C(=O)NC(c1cccc(O)c1)N2 (stereo not drawn),-233*
COc1ccc(/C=N/Nc2ccc([N+](=O)[O-])cc2)cc1O,-298*
COc1cccc(/C=C/C(=O)c2ccc3c(c2)OCCO3)c1OC,-307*
O=C(CN1CC(=O)Oc2ccccc21)OCC(=O)c1cccc(Br)c1,-66*
N=c1oc2ccccc2cc1C(=O)Nc1cccc(F)c1,-122*
COc1ccc(C)cc1NC(=O)CNC(c1ccccc1)c1ccc(C)cc1 (stereo not drawn),103
COc1ccc(NC(=S)N/C(=N/CS(=O)(=O)c2ccccc2)c2ccccc2)cc1,-90*
CN(C)S(=O)(=O)c1cccc(-c2nnc(-c3ccccc3)o2)c1,-113*
Cc1ccc(NC(=O)c2ccc(NCCN)c([N+](=O)[O-])c2)cc1,-99*
COc1ccccc1N1CCN(/N=C/c2cccc(OC)c2O)CC1,-67*
COc1ccc(-n2nc3cc(C)c(NC(=S)NC(=O)c4ccccc4C)cc3n2)cc1,-173*
Cc1ccc(O)c(N=CC2=C(O)c3ccccc3C2=O)c1,-156*
COc1cccc(/C=C/C(=O)Nc2cccc(C(C)=O)c2)c1OC,-126*
O=C(/C=C/c1ccc(Cl)c(Cl)c1)N1CCc2ccccc21,-241*
CCOC(=O)c1ccc(Nc2nc(N)c3cc(OC)c(OC)cc3n2)cc1,-104*
CCC(C)Nc1nc(N)c([N+](=O)[O-])c(Nc2ccccc2OC)n1 (stereo not drawn),60
C/C(=N\O)c1ccc2c3c([nH]c2c1)CCCC3,-80*
COc1ccccc1NC(=O)CSc1nnc(-c2ccccc2)o1,-90*
Cc1cc(C)n(-c2ccc(C(=O)Nc3ccc4c(c3)OCO4)cc2)n1,-173*
Cc1nnc(SCc2ccc3c(c2)OCO3)s1,-72*
SMILES,aSyn 5UTR act
Cc1nn(-c2ccccc2)c(Cl)c1/C=N/Nc1nnc(C)c(=O)[nH]1,-62*
CC(C)c1ccc(NC(=O)CSc2ncccc2C(=O)Oc2cccc([N+](=O)[O-])c2)cc1,-115*
O=C(/C(N=Nc1cccc(C(F)(F)F)c1)=C(/O)c1cccs1)C(F)(F)F,-62*
Cc1nn(-c2ccccc2)c(Cl)c1/C=N/NC(=O)c1[nH]ncc1Br,-67*
COc1cc(/C=C2/C(=N)N3N=C(CC(=O)N4CCOCC4)SC3=NC2=O)ccc1OCc1ccc(F)cc1,-102*
Cn1nc(C(=O)Nc2nc3ccccc3[nH]2)ccc1=O,-94*
N=c1n(CCN2CCOCC2)c2ccccc2n1CC(=O)c1ccc(Cl)c(Cl)c1,-66*
CC(NC(=O)CCc1nnc(Cc2cccc(C(F)(F)F)c2)o1)C1CC1 (stereo not drawn),-77*
O=C(Nc1nccs1)c1ccc(COc2ccc(F)cc2)o1,-97*
COc1ccc(CC(=O)N2CCc3ccccc32)cc1,-74*
Cc1ccc(NC(=O)CNCc2cccs2)c(Br)c1,-119*
Fc1ccc2nc(N3CCOCC3)sc2c1,-131*
Cc1ccc(C2=NNC(C(O)C(O)C(O)C(O)CO)S2)cc1 (stereo not drawn),-103*
Cc1cc2ncc(-c3ncc(C(F)(F)F)cc3Cl)cn2n1,65
Cc1cccc(NC(=O)C(=O)NCC2CCCO2)c1 (stereo not drawn),-92*
COc1ccc(Cc2nc(C(=O)Nc3ccccc3)cs2)cc1,-73*
NNC(=O)c1cccc(COc2cccc(Br)c2)c1,-86*
Cc1cccc(/C(N)=N/OC(=O)c2ccc3c(c2)OCO3)c1,-116*
O=C(O)c1ccc(-c2ccc(-c3ccccc3)cc2)s1,64
COc1cccc(C(=O)Nc2cccc(SC)c2)c1,-156*
C/C(=N\NC(=O)c1cc(C2CC2)nc2ccccc12)c1ccc(O)cc1O,74
CCOC(=O)N1CCN(c2ccc(C(=O)c3ccccc3)cc2F)CC1,-99*
C=C(C(=O)c1ccccc1)C(C)C(=C)C(=O)c1ccccc1,-149*
COc1ccc(NC(=S)N/N=C/c2ccc(F)cc2)cc1OC,-73*
N/C(=N\OC(=O)/C=C/c1ccccc1)c1ccncc1,-133*
SMILES,aSyn 5UTR act
CC(=O)c1ccc(NC(=O)CNCc2cccs2)cc1,-134*
CCOC(=O)c1ccc(Nc2nnc(C)c3ccccc23)cc1,-104*
O=C(Cn1cccc1C(=O)c1ccccc1)NCc1ccccc1Cl,-74*
Cc1cccc(C(=O)NC(=O)Nc2c(C)cc(C)nc2C)c1,-147*
Cn1c(O)c(N=Nc2nc(-c3ccccc3)cs2)c2ccccc21,-126*
O=C(C#Cc1ccccc1)Nc1ccc(F)cc1,-195*
O=C(Nc1ccc(SC(F)F)cc1)C12CCC(CC1)C2,-80*
O=C(NCC1OCCc2ccccc21)c1ccc(NC(=O)c2ccc(Cl)cc2)cc1 (stereo not drawn),79
O=C(Nc1cnc2ccccc2c1)C1COc2ccccc2O1 (stereo not drawn),-167*
Cc1nc(Nc2nc3ccccc3o2)nc2c1CCC2,71
Cc1ccc(N=Nc2ccc(O)c3ncccc23)cc1C,74
